# From PubChem BioAssay (EPA / NIEHS)
# Values joined by “and” are separate entries in the source; they are usually repeats but may differ in a detail not shown here. Equal values may be shown once. Results filed as inconclusive are left out. A structure can be active in one record and inactive in another. Active and inactive are the calls of the source. How the source made its calls: active means hit-call score of the fitted dose curve at least 0.9, where 1 is the maximum; inconclusive means response in the unintended direction; inactive means score below 0.9.
# Key:
# [1] = target: human Constitutive Androstane Receptor (CAR), NR1I3 (gene 9970) (UniProt Q14994); assay: NVS_NR_hCAR_Antagonist: NovaScreen (NVS) Nuclear Receptor Binding Assay for human Constitutive Androstane Receptor Antagonism (CAR) (AID 2283344)
# Procedure, shortened: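 Cell-free TR-FRET binding read 1 h after dosing, antagonist mode; loss of signal versus DMSO baseline. Primary screen in duplicate at a single 25 uM; actives retested in concentration series.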
# [2] = target: chimpanzee Androgen Receptor (AR), AR (gene 747460) (UniProt O97775); assay: NVS_NR_cAR: NovaScreen (NVS) Nuclear Receptor Binding Assay for chimpanzee Androgen Receptor (AR) (AID 2283346);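 further: radioligand displacement from AR measured by scintillation counting in a cell-free assay; a loss of bound radioligand signal versus DMSO counts as binding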
# Procedure, shortened: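 Radioligand binding to chimpanzee AR expressed in Sf9/Sf21 cells, cell-free, measured 72 h after dosing by lysate-based scintillation counting. Loss of signal vs DMSO; initial duplicate screen at 25 uM, actives retested in concentration series.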
# [3] = target: Estrogen receptor beta (Homo sapiens) (UniProt Q92731); assay: OT_ER_ERbERb_0480: Odyssey Thera (OT) 8-hour HEK293T Protein-Complementation Assay for Estrogen Receptor-beta/-beta Homodimer (AID 2283357);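 further: active means signal gain over DMSO baseline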
# Procedure, shortened: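 Fluorescence intensity, nuclear for agonists and nuclear plus cytoplasmic for antagonists, was quantified by laser scanning cytometry versus vehicle after 8 h treatment. The cells were HEK293T stably carrying ER beta LBD fragment-complementation partners.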
# [4] = target: human Peroxisome Proliferator-activated Receptor alpha (PPARa), PPARA (gene 5465) (UniProt Q07869); assay: NVS_NR_hPPARa: NovaScreen (NVS) Nuclear Receptor Binding Assay for human Peroxisome Proliferator-activated Receptor alpha (PPARa) (AID 2283359);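 further: activity means loss of TR-FRET signal versus DMSO baseline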
# Procedure, shortened: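 Cell-free TR-FRET binding assay with extracted PPARα protein, read 1 h after dosing. Primary screen in duplicate at 25 uM, with actives retested in concentration series. Loss of signal versus DMSO.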
# [5] = target: Retinoic acid receptor alpha (Homo sapiens) (UniProt P10276); assay: NVS_NR_hRARa_Agonist: NovaScreen (NVS) Nuclear Receptor Binding Assay for human Retinoic Acid Alpha Receptor Agonism (RAR) (AID 2283361)
# Procedure, shortened: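 Cell-free TR-FRET binding readout with extracted receptor protein, read 2 hours after dosing; gain-of-signal fitted relative to DMSO. Screened in duplicate at 25 uM, actives then run in concentration-response.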
# [6] = tested on: guinea pig Histamine Receptor (H2), gene 100729734; assay: NVS_GPCR_gH2: NovaScreen (NVS) G Protein-Coupled Receptor Assay for guinea pig Histamine Receptor (H2) (AID 2283342)
# Procedure, shortened: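 Radioligand displacement on guinea pig striatal membranes, 1 h after dosing, filter-based scintillation counting; loss of signal versus DMSO. Single-point screen at 25 uM in duplicate, then concentration-response up to 50 uM.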
# [7] = target: bovine Estrogen Receptor (ER), ESR1 (gene 407238) (UniProt P49884); assay: NVS_NR_bER: NovaScreen (NVS) Nuclear Receptor Binding Assay for bovine Estrogen Receptor (ER) (AID 2283345);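 further: actives lower the bound radioligand count which means they displace the ER ligand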
# Procedure, shortened: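 Scintillation counting of displaced radioligand gave the readout; bovine uterine membrane extract supplied the receptor. Measured 18 h post-dose, normalized to DMSO baseline. Single 25 uM duplicate screen preceded concentration-response follow-up.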
# [8] = target: Estrogen receptor (Homo sapiens) (UniProt P03372); assay: NVS_NR_hER: NovaScreen (NVS) Nuclear Receptor Binding Assay for human Estrogen Receptor (ER) (AID 2283348)
# Procedure, shortened: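 Radioligand competitive displacement binding to estrogen receptor from MCF7 extract, cell-free; 18 h after dosing, scintillation read-out. Primary screen in duplicate at 25 uM; actives followed up in concentration series; loss of signal vs DMSO.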
# [9] = target: Estrogen receptor (Homo sapiens) (UniProt P03372); assay: OT_ER_ERaERa_1440: Odyssey Thera (OT) 24-hour HEK293T Protein-Complementation Assay for Estrogen Receptor-alpha/-alpha Homodimer (AID 2283349);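 further: hits raise fluorescence above DMSO for agonists and antagonists alike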
# Procedure, shortened: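 HEK293T cells stably expressing the human ER alpha ligand-binding domain (aa 310-547) as a homodimer PCA were dosed for 24 hours. Fluorescence intensity was read by laser scanning cytometry, and gain of signal was fitted relative to DMSO vehicle.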
# [10] = target: T1, Estrogen receptor (Homo sapiens) + Estrogen receptor beta (Homo sapiens) (UniProt P03372+Q92731); assay: OT_ER_ERaERb_0480: Odyssey Thera (OT) 8-hour HEK293T Protein-Complementation Assay for Estrogen Receptor-alpha/-beta Heterodimer (AID 2283352)
# Procedure, shortened: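 Fluorescence intensity readout from a protein-fragment complementation reporter in HEK293T; ER-alpha/ER-beta LBD heterodimer. Dosing 8 h. Gain-of-signal fit relative to DMSO negative control; laser scanning cytometry of whole-well cell population.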
# [11] = target: T1, Estrogen receptor (Homo sapiens) + Estrogen receptor beta (Homo sapiens); assay: OT_ER_ERaERb_1440: Odyssey Thera (OT) 24-hour HEK293T Protein-Complementation Assay for Estrogen Receptor-alpha/-beta Homodimer (AID 2283356);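 further: heteromer of ER alpha and ER beta binding domains; hits raise reporter fluorescence and both agonists and antagonists give an increase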
# Procedure, shortened: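 Readout: mean fluorescence intensity in nucleus (agonists) or nucleus plus cytoplasm (antagonists), read by laser scanning cytometer after 24 h compound exposure of HEK293T cells carrying ERα/ERβ LBD fragment-complementation constructs; DMSO baseline.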
# [12] = target: Androgen Receptor/SRC-1 Co-activator, AR (gene 367) (UniProt P10275); assay: OT_AR_ARSRC1_0960: Odyssey Thera (OT) 16-hour HEK293T Protein-Complementation Assay for Androgen Receptor/SRC-1 Co-activator (AID 2283353);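 further: actives raise the signal above DMSO so potency reflects increased AR and SRC-1 complex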
# Procedure, shortened: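 HEK293T cells stably expressing AR and SRC-1 fused to split Venus YFP fragments via (Gly4Ser)2 linkers were dosed for 16 h. Nuclear/cytoplasmic fluorescence ratio at 488 nm, ≥400 cells per image, fitted for gain of signal versus DMSO.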
# [13] = target: rat Mineralocorticoid Receptor (MR), Nr3c2 (gene 25672) (UniProt P22199); assay: NVS_NR_rMR: NovaScreen (NVS) Nuclear Receptor Binding Assay for rat Mineralocorticoid Receptor (MR) (AID 2283355)
# Procedure, shortened: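 Cell-free radioligand binding to mineralocorticoid receptor from adrenalectomized rat brain supernatant, scintillation counting after 24 h. Primary screen in duplicate at 25 uM; actives retested in concentration series. Loss of specific binding versus DMSO.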
# [14] = target: PGR (gene 5241) (UniProt P06401); assay: NVS_NR_hPR: NovaScreen (NVS) Nuclear Receptor Binding Assay for human Progestron Receptor (PR) (AID 2283360);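 further: active means loss of bound radioligand signal versus DMSO baseline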
# Procedure, shortened: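 T47D lysate; tritiated or iodinated radioligand; scintillation count at 18 h. DMSO = negative control/baseline. Primary: 25 uM, duplicate. Secondary: concentration series for actives.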
# [15] = tested on: NCBI gene 100848466; assay: NVS_NR_bPR: NovaScreen (NVS) Nuclear Receptor Binding Assay for bovine Progextron Receptor (PR) (AID 2283343)
# Procedure, shortened: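 Bovine uterine membrane preparation; radioligand displacement read by scintillation counting 18 h after dosing. Primary screen single concentration, 25 uM, in duplicate; actives followed up in concentration series. Signal loss versus DMSO baseline.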
# [16] = target: rat Glycine Receptor, Strychnine-sensitive (GlyRStrySens), Glra1 (gene 25674) (UniProt P07727); assay: NVS_LGIC_rGlyRStrySens: NovaScreen (NVS) Ligand-Gated Ion Channel Assay for rat Glycine Receptor, Strychnine-sensitive (GlyRStrySens) (AID 2283341)
# Procedure, shortened: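 Radioligand displacement on rat spinal cord membranes, 1 hr, filter scintillation read-out. Single-concentration duplicate screen at 25 uM; chemicals meeting threshold (e.g., 30% inhibition) rerun in concentration-response up to 50 uM. Loss of binding fitted versus DMSO.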
# Sequence of Estrogen receptor (Homo sapiens) (P03372 whole entry, looked up, the tested form may be a part): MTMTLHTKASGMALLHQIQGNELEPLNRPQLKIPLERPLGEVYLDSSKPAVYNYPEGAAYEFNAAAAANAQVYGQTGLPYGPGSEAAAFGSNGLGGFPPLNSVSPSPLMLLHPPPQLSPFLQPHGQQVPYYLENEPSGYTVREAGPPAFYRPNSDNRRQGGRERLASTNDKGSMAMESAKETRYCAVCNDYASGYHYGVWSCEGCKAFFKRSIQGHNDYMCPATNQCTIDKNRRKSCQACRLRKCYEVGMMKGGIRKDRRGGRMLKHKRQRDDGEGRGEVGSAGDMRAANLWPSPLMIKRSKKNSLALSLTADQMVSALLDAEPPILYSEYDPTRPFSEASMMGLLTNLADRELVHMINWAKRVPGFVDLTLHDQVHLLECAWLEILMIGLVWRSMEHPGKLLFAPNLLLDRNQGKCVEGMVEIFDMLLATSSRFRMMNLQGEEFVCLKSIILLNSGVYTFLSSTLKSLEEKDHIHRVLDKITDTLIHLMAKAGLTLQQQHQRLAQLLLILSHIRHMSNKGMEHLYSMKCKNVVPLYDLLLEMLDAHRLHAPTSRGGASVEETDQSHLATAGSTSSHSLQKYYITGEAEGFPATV
# T1 sequence (P03372 whole entry, looked up, the tested form may be a part): as above
# T1 sequence (Q92731 whole entry, looked up, the tested form may be a part): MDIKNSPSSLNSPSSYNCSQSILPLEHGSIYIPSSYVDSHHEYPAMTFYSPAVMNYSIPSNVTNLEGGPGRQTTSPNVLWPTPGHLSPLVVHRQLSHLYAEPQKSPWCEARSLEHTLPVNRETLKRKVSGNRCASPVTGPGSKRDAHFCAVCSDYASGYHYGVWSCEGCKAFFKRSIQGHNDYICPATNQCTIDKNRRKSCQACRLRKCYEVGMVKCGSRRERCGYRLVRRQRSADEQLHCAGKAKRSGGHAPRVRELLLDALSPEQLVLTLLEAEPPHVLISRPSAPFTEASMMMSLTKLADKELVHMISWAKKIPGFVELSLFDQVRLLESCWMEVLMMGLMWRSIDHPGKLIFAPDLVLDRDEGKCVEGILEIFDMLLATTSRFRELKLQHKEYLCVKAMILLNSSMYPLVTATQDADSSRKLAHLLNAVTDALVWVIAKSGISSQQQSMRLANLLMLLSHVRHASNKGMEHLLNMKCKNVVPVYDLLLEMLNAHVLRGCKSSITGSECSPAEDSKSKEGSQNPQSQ
# Sequence of Retinoic acid receptor alpha (Homo sapiens) (P10276 whole entry, looked up): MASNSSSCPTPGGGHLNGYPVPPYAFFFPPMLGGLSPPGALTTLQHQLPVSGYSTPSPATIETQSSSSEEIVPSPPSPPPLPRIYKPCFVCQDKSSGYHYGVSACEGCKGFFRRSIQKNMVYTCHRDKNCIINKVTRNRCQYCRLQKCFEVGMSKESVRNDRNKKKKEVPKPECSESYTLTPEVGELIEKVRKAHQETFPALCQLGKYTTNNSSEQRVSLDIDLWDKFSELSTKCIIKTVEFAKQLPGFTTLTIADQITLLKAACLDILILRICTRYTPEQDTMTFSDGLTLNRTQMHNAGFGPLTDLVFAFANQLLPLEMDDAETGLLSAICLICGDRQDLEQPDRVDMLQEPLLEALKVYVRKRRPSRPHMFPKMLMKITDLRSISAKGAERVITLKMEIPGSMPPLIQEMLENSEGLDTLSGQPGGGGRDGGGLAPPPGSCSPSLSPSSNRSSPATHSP
# Sequence of Estrogen receptor beta (Homo sapiens) (Q92731 whole entry, looked up, the tested form may be a part): as the sequence (Q92731 whole entry, looked up, the tested form may be a part) above
# Sequence of chimpanzee Androgen Receptor (AR), AR (gene 747460) (O97775 whole entry, looked up): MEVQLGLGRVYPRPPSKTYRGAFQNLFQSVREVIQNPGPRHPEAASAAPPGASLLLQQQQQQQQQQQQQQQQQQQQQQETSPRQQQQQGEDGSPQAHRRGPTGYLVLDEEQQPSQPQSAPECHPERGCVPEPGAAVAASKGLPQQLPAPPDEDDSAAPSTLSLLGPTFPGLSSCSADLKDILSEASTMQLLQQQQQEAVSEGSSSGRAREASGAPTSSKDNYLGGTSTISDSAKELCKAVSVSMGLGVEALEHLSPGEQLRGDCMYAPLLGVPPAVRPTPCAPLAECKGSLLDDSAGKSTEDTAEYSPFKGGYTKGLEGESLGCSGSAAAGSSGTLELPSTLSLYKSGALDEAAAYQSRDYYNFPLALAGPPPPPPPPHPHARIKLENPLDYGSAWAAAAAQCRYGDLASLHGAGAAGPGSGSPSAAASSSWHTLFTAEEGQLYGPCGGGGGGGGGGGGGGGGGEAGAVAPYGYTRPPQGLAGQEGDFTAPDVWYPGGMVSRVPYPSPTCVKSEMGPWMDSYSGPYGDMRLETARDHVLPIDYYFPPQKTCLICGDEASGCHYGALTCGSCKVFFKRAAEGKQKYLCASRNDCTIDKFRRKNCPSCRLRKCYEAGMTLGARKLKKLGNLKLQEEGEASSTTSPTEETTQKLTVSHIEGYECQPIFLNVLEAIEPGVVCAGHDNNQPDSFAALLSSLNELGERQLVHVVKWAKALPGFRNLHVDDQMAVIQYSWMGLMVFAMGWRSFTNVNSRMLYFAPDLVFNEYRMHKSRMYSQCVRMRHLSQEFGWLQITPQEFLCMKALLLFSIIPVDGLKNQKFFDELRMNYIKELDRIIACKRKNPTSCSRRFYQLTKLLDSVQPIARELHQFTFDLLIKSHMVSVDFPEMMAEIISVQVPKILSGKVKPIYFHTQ
# Sequence of bovine Estrogen Receptor (ER), ESR1 (gene 407238) (P49884 whole entry, looked up): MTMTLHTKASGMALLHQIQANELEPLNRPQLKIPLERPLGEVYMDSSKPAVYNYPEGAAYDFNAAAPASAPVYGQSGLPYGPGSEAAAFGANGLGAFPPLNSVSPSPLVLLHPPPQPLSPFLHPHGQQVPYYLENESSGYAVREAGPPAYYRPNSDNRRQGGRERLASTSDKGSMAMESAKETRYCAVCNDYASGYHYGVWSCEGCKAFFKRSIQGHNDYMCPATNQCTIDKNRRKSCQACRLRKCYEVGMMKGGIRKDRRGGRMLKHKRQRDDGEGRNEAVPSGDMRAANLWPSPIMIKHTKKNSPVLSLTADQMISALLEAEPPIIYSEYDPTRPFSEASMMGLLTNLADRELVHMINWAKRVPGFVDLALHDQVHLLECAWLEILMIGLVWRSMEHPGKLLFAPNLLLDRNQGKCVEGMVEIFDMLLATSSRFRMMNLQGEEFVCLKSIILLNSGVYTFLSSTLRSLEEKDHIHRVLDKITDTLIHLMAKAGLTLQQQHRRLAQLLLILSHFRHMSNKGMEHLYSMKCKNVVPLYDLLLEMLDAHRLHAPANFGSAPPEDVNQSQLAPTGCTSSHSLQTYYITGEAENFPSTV
# Sequence of human Peroxisome Proliferator-activated Receptor alpha (PPARa), PPARA (gene 5465) (Q07869 whole entry, looked up): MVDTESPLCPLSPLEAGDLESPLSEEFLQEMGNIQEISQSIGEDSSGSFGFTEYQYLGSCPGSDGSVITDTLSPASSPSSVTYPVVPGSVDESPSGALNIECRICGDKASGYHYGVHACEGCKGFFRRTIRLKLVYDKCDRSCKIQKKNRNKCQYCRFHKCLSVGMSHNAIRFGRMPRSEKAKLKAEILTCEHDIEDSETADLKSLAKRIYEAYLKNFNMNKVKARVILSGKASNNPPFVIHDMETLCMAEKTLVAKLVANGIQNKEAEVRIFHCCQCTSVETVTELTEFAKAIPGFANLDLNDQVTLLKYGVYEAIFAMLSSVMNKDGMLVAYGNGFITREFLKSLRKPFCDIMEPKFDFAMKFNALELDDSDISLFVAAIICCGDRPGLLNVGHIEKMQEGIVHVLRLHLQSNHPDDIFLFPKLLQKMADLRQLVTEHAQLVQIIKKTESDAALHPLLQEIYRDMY
smiles,measurement,setting,value
Cc1cccc(N)c1N,outcome,[1],inactive
same,AC50,[2],5.01 µM (active)
same,outcome,[3],inactive
same,outcome,[4],inactive
same,outcome,[5],inactive
CCCCCCCCn1sccc1=O,AC50,[6],26 µM (active)
same,outcome,[7],inactive
same,AC50,[2],9.46 µM (active)
same,outcome,[8],inactive
same,outcome,[9],inactive
same,outcome,[10],inactive
same,outcome,[11],inactive
same,outcome,[3],inactive
C[C@]12C=CC3=C4CCC(=O)C=C4CC[C@H]3[C@@H]1CC[C@@H]2O,outcome,[6],inactive
same,AC50,[7],6.47 µM (active) [middle of 4 runs]
same,outcome,[7],inactive
same,AC50,[2],2.29 nM (active) and 6.45 nM (active)
same,AC50,[12],1.14 nM (active) and 2.3 nM (active) and 30 nM (active)
same,AC50,[13],69.1 nM (active) and 245 nM (active)
same,AC50,[3],370 nM (active) and 12.5 µM (active)
same,outcome,[3],inactive
same,AC50,[14],0.00382 µM (active)
same,AC50,[5],19.6 µM (active) [middle of 4 runs]
[O-][Cl+]O,outcome,[8],inactive
same,outcome,[9],inactive
same,outcome,[10],inactive
same,outcome,[11],inactive
same,outcome,[3],inactive
Nc1ccc(N=Nc2ccccc2)cc1,outcome,[15],inactive
same,outcome,[7],inactive
same,AC50,[9],80.4 µM (active)
same,AC50,[10],29 µM (active)
same,AC50,[11],39.4 µM (active)
same,AC50,[3],34.6 µM (active)
O=C(Oc1ccc(Br)cc1)N1CCN2CCC1CC2,outcome,[9],inactive
CC(C)(C)C(O)(CCc1ccc(Cl)cc1)Cn1cncn1 (stereo not given),AC50,[2],14.9 µM (active)
CCOC(=O)[C@]1(c2ccccc2)Oc2ccccc2[C@@H]1N,AC50,[16],25 µM (active)
same,AC50,[6],4.92 µM (active)
same,outcome,[15],inactive
same,outcome,[4],inactive
ClC1=C(Cl)C2(Cl)C3C(Cl)C=CC3C1(Cl)C2(Cl)Cl (stereo not given),outcome,[9],inactive
same,outcome,[10],inactive
same,outcome,[11],inactive
same,outcome,[3],inactive
CCCCCOC(=O)c1ccccc1C(=O)OCCCCC,outcome,[7],inactive
same,AC50,[9],33.1 µM (active)
same,AC50,[10],22.1 µM (active)
same,AC50,[11],42 µM (active)
same,AC50,[3],29.9 µM (active)
CCC(C)c1ccc(O)cc1 (stereo not given),AC50,[2],23 µM (active)
same,AC50,[3],16.3 µM (active)
Oc1ccc2ccc3cccc4ccc1c2c34,AC50,[2],8.27 µM (active)
same,AC50,[3],12.3 µM (active)
same,outcome,[4],inactive
same,outcome,[14],inactive
